From the OligoGym collection come the findings set out here.

Targets include ABHD8; ACTL6A; ADAD1; ADAM19; ADRB1; AHCY; AKR1C4; AP3B1; APOBEC3A; ARHGAP30; ARPC4; ASPRV1; ATP10B; ATP6V0A4; AVPR1B; BBC3; BCL7A; C11orf49; C15orf54; C17orf71; C1QTNF1; C1orf105; C1orf101; C1orf106; C1QL1.
What all share (assay): pooled miR-30 sensor sort-seq; sequence = guide strand
Common to all, as to settings: shRNA
Also: reference of the scale not given here.

In the assay with ABHD8, TTTTCCACCAGCAACCGCCCAT came in with a sensor-assay potency score (higher = more potent) of -0.43. In turn, TTGAAGATTGAGCAGAAGCTGG gave a sensor-assay potency score (higher = more potent) in the assay with ABHD8 of -0.887. Turning to TTGAAGGACATAGCCATCGTGG, in the assay with ACTL6A, the sensor-assay potency score (higher = more potent) was -0.822. The same measure, in the same setting: the same measure for TTTATCGCCATCTATTTCCATT: -1.13.

The sequence TTGATTTTTCCATCATAGCAGG registered a sensor-assay potency score (higher = more potent) with ADAD1 of -0.926. In the assay with ADAM19, TTTCCGTGAACAATCTCCCAAA had a sensor-assay potency score (higher = more potent) of -0.808.

With TTTTCCGTGAACAATCTCCCAA, in the assay with ADAM19, the sensor-assay potency score (higher = more potent) is -0.446. Turning to TTGGTGAGCGTCTGCAGCCGCG, the sensor-assay potency score (higher = more potent) with ADRB1 was -1.38. Same read-out and setting: the result for TCGTCGTCGTCGTCGTCCGAGG reads -1.7. TCGGCCAGCAGGATGATGCGGC displayed a sensor-assay potency score (higher = more potent) with AHCY of -0.886. In the case of ATCTCGGTGATGATGACGCGGG, the sensor-assay potency score (higher = more potent) with AHCY was -1.23.

With TTCATCTTTTGGTAGTGGCGTC, the sensor-assay potency score (higher = more potent) with AKR1C4 is -0.396. The sequence TAGATCTTCATTCTTCTTCAAA showed a sensor-assay potency score (higher = more potent) in the assay with AP3B1 of -0.874. With TGGTCCATCTTGACCGAGGTGC, the sensor-assay potency score (higher = more potent) with APOBEC3A is -0.749.

TTAAAAATCTACTTGATCGGGA displayed a sensor-assay potency score (higher = more potent) with APOBEC3A of 0.68. As for AAGAGGATCGAGAAGCTCGGGA, the sensor-assay potency score (higher = more potent) with ARHGAP30 was -0.319. For TTTGCTACTCCTGACTTCCACT, the sensor-assay potency score (higher = more potent) with ARPC4 is -1.07. For the sequence TTGAGTCTTTGTCATCAACAGC, the sensor-assay potency score (higher = more potent) with ASPRV1 is -1.26. In the assay with ASPRV1, TTTGTCATCAACAGCAGCTTGA had a sensor-assay potency score (higher = more potent) of -0.258. In turn, TTTGAGATTAGAGACTTCCCAC displayed a sensor-assay potency score (higher = more potent) in the assay with ATP10B of 0.383.

In the assay with ATP6V0A4, TTTCGTCACAGGATCCTCCAGA had a sensor-assay potency score (higher = more potent) of 0.303. TAAGTGCAGCACGAACAGGTGC: the sensor-assay potency score (higher = more potent) in the assay with AVPR1B was -0.436. Turning to TTGAGGTCGTCCGCCATCCGCC, the sensor-assay potency score (higher = more potent) in the assay with BBC3 was -1.67.

For TTGTACAGGACCCTCCAGGGTG, in the assay with BBC3, the sensor-assay potency score (higher = more potent) was -1.05. As to TTTCTCTGAGCTGTTCATCGAA, the sensor-assay potency score (higher = more potent) in the assay with BCL7A was -0.326.

AACATTTTGATTCTTCTCGAAG: in the assay with BCL7A, the sensor-assay potency score (higher = more potent) was -1.09. With TTAGCTATTAGACACAAAGGGG, in the assay with C11orf49, the sensor-assay potency score (higher = more potent) is -0.469.

For the sequence TTCTGAGTGAGCTCCAGCGGGA, the sensor-assay potency score (higher = more potent) in the assay with C11orf49 was -1.01. In the case of TAGTATAATAAAGTTATGCTAC, in the assay with C15orf54, the sensor-assay potency score (higher = more potent) was -0.835. TTGAAAGGGACATCTGTTGGAT: the sensor-assay potency score (higher = more potent) with C15orf54 was 0.0555.

Turning to TTGATGCTTCCAGAACTCGTGT, the sensor-assay potency score (higher = more potent) with C17orf71 is -0.713. TTCATGTTGTTCTTCAGCCCTC returned a sensor-assay potency score (higher = more potent) with C1QTNF1 of -0.239. TTCATTTCTTGACATGTGGAGC showed a sensor-assay potency score (higher = more potent) in the assay with C1orf105 of -1.06. On to TTGCCTATTGGTTCCTTTCTGG, for which the sensor-assay potency score (higher = more potent) with C1orf105 came to 0.0888.

In turn, TTGACTTCCATGTCTGTGCTTC registered a sensor-assay potency score (higher = more potent) with C1orf101 of 0.808. In turn, TAGAACTTGCCGGTGAACATGT registered a sensor-assay potency score (higher = more potent) with C1QTNF1 of 0.14. The sequence TCACAGCAGCGCAAGCACCGGG came in with a sensor-assay potency score (higher = more potent) with C1QTNF1 of -0.832. For the sequence TTCATGTAAACAACCACTCTGT, the sensor-assay potency score (higher = more potent) with C1orf101 stood at 0.256. Sequence TTGATAGATTTCCATGTCCTGC had a sensor-assay potency score (higher = more potent) with C1orf101 of -1.09. Regarding TAAACAACCACTCTGTGCCATA, the sensor-assay potency score (higher = more potent) in the assay with C1orf101 is -0.921. Regarding TTGGTTTCCTCTAATCTCCTTT, the sensor-assay potency score (higher = more potent) with C1orf101 turned out to be 0.267. In the assay with C1orf106, TTCAGGTACAAAGACTTGCACA yielded a sensor-assay potency score (higher = more potent) of -0.854.

Sequence TTGTATTGTGCCATCATCCAAA came in with a sensor-assay potency score (higher = more potent) with C1orf101 of -0.463.

In the assay with C1orf105, TAAGCCAAGGAATCTTGTCAAA displayed a sensor-assay potency score (higher = more potent) of -1.39. In the assay with C1orf101, TAGTGCATCATCTTTTGTCATT came in with a sensor-assay potency score (higher = more potent) of -1.07. In the assay with C1orf105, TTCTGGGCAAGGAAGAACGTTG returned a sensor-assay potency score (higher = more potent) of -0.752. The sequence TAGCTGAGGACACAGCCACTTG yielded a sensor-assay potency score (higher = more potent) with C1orf106 of -1.67. In turn, TTTTCATTTCTTGACATGTGGA returned a sensor-assay potency score (higher = more potent) with C1orf105 of -0.589. In the case of TCGATCTCCGCGGTCACCCTTC, the sensor-assay potency score (higher = more potent) in the assay with C1QTNF1 is -1.09. TTTCATTTCTTGACATGTGGAG returned a sensor-assay potency score (higher = more potent) with C1orf105 of 0.0387. For the sequence TTGGAGGCCTCGATCTCCGCGG, in the assay with C1QTNF1, the sensor-assay potency score (higher = more potent) was -1.29. On the same count and under the same terms, the same measure for AAGATAGTGATGTTGATCTGGG: -0.107. In the assay with C1orf101, TAACTCTATAGTACCACAGAAA came in with a sensor-assay potency score (higher = more potent) of -1.26.

In the assay with C1QTNF1, TAGGTGTCCAGCTCCTCGCTGA had a sensor-assay potency score (higher = more potent) of -0.37. TCTAACTTAATAGTACTTCTGG gave a sensor-assay potency score (higher = more potent) in the assay with C1orf101 of 0.677. TCTAGCAAGACAATACACCACC displayed a sensor-assay potency score (higher = more potent) in the assay with C1orf106 of -0.714.

With TATTTGTTGCTGTTGCCGCCGT, the sensor-assay potency score (higher = more potent) with C1QL1 is -0.708. Turning to TAGAGGTTCACGAACTCCGTGT, in the assay with C1QTNF1, the sensor-assay potency score (higher = more potent) worked out at 0.258. TTGTTCTTCAGCCCTCTCGGCA returned a sensor-assay potency score (higher = more potent) with C1QTNF1 of -1.05.

The sequence TAGTGAATGTTTTCTGTTGGGA came in with a sensor-assay potency score (higher = more potent) in the assay with C1orf105 of 0.127.
